Source: PubChem BioAssay (EPA / NIEHS)
Where a structure was tested more than once in an assay, its records may differ in their call. Calls of active or inactive are those of the source. The calls were made as follows: active = hit-call score of the fitted dose curve at least 0.9, where 1 is the maximum; inactive = score below 0.9.

What follows are compounds tested against Cellular tumor antigen p53 (Homo sapiens) (UniProt P04637) (assay: ATG_p53_CIS: Attagene CIS-FACTORIAL HepG2 Assay for human p53 Transcription Factor (AID 2282994)). Details: HepG2 p53 cis-element reporter, Attagene mRNA; actives raise or lower the signal.
Protocol: ATG_CIS is a cell-based, multiplexed-readout assay that uses HepG2, a human liver cell line, with measurements taken at 24 hours after chemical dosing in a 24-well plate.ATG_p53_CIS is one of 52 assay component(s) measured or calculated from the ATG_CIS assay. It is designed to make measurements of mRNA induction, a form of inducible reporter, as detected with fluorescence intensity signals by Reverse transcription polymerase chain reaction (RT-PCR) and Capillary electrophoresis technology.Data from the assay component ATG_p53_CIS was analyzed into 1 assay endpoint. This assay endpoint, ATG_p53_CIS, was analyzed with bidirectional fitting relative to DMSO as the negative control and baseline of activity. Using a type of inducible reporter, measures of mRNA for gain or loss-of-signal activity can be used to understand the reporter gene at the transcription factor-level as they relate to the gene TP53. Furthermore, this assay endpoint can be referred to as a primary readout, because this assay has produced multiple assay endpoints where this one serves a reporter gene function. To generalize the intended target to other relatable targets, this assay endpoint is annotated to the dna binding intended target family, where the subfamily is tumor suppressor.
Human liver HepG2 cells are transiently transfected with multiple reporter transcription units (MRTUs) in 6-well plates using FuGene 6 reagent (Roche; 3 ml FuGene/1 mg DNA). The MRTU constructs are regulated by a cis-regulating element (promoter). […] A major difference between the CIS and TRANS system is that in CIS activities of endogenous TFs are measured, whereas the TRANS assay evaluates changes in activities of exogenous, chimeric NR-Gal4 proteins. […] At the end of 24 hour incubation, total RNA was isolated using TriZol reagent (Invitrogen). The isolated RNA is then reverse-transcribed using oligo(dT) primer and Mo-MLV reverse transcriptase (Invitrogen) with DNAse I (Ambion) treatment for 30 min. The one-tenth of the produced cDNA was amplified by PCR using Taq DNA polymerase (Invitrogen) and two reporter sequence-specific primers. The PCR products were fluorescently labeled by primer extension with 6-arboxyfluorescein (6-FAM) 5'-labeled reporter sequence-specific primer (2 min at 95 C, 20 s at 68 C and 10 min at 72 C) and these products were digested with 5U of HpaI (New England Biolabs) for 2h at 37 C. The fragments were purified using Qiaquick PCR columns (Qiagen), analyzed on an ABI 3130xL genetic analyzer (Applied Biosystems) with peak positions identified by using a set of X-rhodamine (ROX)-labeled MapMarker1000 molecular weight standards (BioVentures). The raw capillary electrophoresis data was processed using Attagraph software (Attagene).

Sequence of Cellular tumor antigen p53 (Homo sapiens) (P04637 whole entry, looked up): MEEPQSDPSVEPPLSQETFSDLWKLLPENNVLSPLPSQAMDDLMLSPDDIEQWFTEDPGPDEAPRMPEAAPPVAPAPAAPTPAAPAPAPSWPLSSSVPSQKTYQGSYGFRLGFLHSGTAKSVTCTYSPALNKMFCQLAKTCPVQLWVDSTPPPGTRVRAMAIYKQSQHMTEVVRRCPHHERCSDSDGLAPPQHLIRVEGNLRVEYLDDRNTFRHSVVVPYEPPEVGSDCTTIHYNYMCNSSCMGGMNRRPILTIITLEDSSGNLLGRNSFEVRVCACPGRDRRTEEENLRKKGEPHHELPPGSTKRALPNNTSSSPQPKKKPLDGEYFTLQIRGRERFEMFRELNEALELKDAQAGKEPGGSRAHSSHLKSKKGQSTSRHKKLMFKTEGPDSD

Row | Structure (SMILES) | outcome | AC50
1 | CCCCOc1ccc(N)cc1 | inactive | –
2 | O=S(=O)(O)c1ccc2ccccc2c1 | inactive | –
3 | CCCCCCS | inactive | –
4 | O[Si](c1ccccc1)(c1ccccc1)c1ccccc1 | inactive | –
5 | Nc1ccc(S(=O)(=O)Nc2nccs2)cc1 | inactive | –
6 | Cc1cc(C)cc(O)c1 | inactive | –
7 | OCC(F)(F)C(F)(F)C(F)(F)F | inactive | –
8 | NC(=O)C(F)(F)C(F)(F)C(F)(F)C(F)(F)F | inactive | –
9 | C=C(C)C(=O)OCC(F)(F)C(F)(F)C(F)(F)C(F)(F)C(F)(F)C(F)(F)C(F)(F)F | inactive | –
10 | O=C(O)C(F)(F)C(F)(F)C(F)(F)C(F)(F)C(F)(F)C(F)(F)C(F)(F)C(F)(F)C(F)(F)C(F)(F)C(F)(F)C(F)(F)C(F)(F)F | inactive | –
11 | FC(F)(F)C(F)(F)C(F)(F)C(F)(F)C(F)(F)C(F)(F)C(F)(F)C(F)(F)CCS | inactive | –
12 | OCC(F)(F)C(F)(F)C(F)(F)C(F)(F)C(F)(F)C(F)(F)F | – | 257 µM (active)
13 | O=C(O)C(F)(F)C(F)(F)C(F)(F)F | inactive | –
14 | CCCCCCCCCCCCCCCC[N+](C)(C)Cc1ccccc1 | inactive | –
15 | C=CC(F)(F)C(F)(F)C(F)(F)C(F)(F)C(F)(F)C(F)(F)C(F)(F)C(F)(F)F | inactive | –
16 | FC(F)(F)C(F)(F)C(F)(F)C(F)(F)C(F)(F)C(F)(F)CC1CO1 (stereo not given) | inactive | –
17 | CCCCCC=O | inactive | –
18 | Cc1ccc(S(=O)(=O)NCl)cc1 | inactive | –
19 | O=P(O)(O)OCCC(F)(F)C(F)(F)C(F)(F)C(F)(F)C(F)(F)C(F)(F)F | inactive | –
20 | COC(=O)CCC(F)(F)C(F)(F)C(F)(F)C(F)(F)F | inactive | –

Row | Structure (SMILES) | outcome | AC50
21 | O=C(O)C(F)(F)C(F)(F)C(F)F | inactive | –
22 | O=S(=O)(OCCOC(F)(F)F)C(F)(F)F | inactive | –
23 | FC(F)(F)C(F)(F)C(F)(F)CI | inactive | –
24 | OCC(F)(F)C(F)(F)C(F)(F)C(F)F | inactive | –
25 | O=C(O)C(F)(OC(F)(F)C(F)(OC(F)(F)C(F)(OC(F)(F)C(F)(F)C(F)(F)F)C(F)(F)F)C(F)(F)F)C(F)(F)F (stereo not given) | inactive | –
26 | FC(F)(F)C(F)(F)C(F)(F)C(F)(F)C(F)(F)C(F)(F)C(F)(F)I | inactive | –
27 | CCCCCCOC(=O)c1ccccc1O | inactive | –
28 | C#C[C@]1(O)CC[C@H]2[C@@H]3CCc4cc(OC)ccc4[C@H]3CC[C@@]21C | inactive | –
29 | CN(C)Cc1ccccc1O | inactive | –
30 | O=C(CC(=O)C(F)(F)C(F)(F)F)C(F)(F)F | inactive | 112 µM (active)
31 | CCO[Si](CCC(F)(F)C(F)(F)C(F)(F)C(F)(F)C(F)(F)C(F)(F)F)(OCC)OCC | inactive | –
32 | CC(C)(C)C(=O)CC(=O)C(F)(F)C(F)(F)C(F)(F)F | inactive | –
33 | O=C(OCCOCCOCCOC(=O)c1ccccc1)c1ccccc1 | inactive | –
34 | C(=C(c1ccccc1)c1ccccc1)c1ccccc1 | inactive | –
35 | CNC(=S)NC | inactive | –
36 | FC(F)(F)C(F)(F)C(F)(F)C(F)(F)C(F)(F)CCI | inactive | –
37 | COC(=O)C1CCC(C(=O)OC)CC1 (stereo not given) | inactive | –
38 | C=CC/C=C/C/C=C/C/C=C/C | inactive | –
39 | CC/C=C\CCOC(C)=O | inactive | –
